# Laboratory results published in publication PMC7819943, “Rice protein-binding microarrays: a tool to detect cis-acting elements near promoter regions in rice”.
# In all, about 39,000 sequences were measured (“fluorescence intensity (a.u.)”: median about 4,300, highest 2% from about 39,000 on). This excerpt belongs to a sample that is enriched for the highest values.
# Molecular target: T1, OsSMF1 (Oryza sativa, UniProt Q6ZLB0 1-436)
# T1 sequence: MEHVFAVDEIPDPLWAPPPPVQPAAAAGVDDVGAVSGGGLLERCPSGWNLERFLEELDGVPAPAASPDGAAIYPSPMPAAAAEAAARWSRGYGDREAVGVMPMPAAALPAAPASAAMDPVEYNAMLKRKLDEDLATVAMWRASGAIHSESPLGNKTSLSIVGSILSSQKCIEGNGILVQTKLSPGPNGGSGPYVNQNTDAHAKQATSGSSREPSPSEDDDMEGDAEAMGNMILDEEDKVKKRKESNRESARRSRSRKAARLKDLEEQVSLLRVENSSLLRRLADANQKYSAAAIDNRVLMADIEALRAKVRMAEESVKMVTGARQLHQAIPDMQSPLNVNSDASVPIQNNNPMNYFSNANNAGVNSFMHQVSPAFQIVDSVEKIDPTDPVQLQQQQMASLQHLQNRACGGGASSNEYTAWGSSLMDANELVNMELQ
# Assay: protein-binding microarray (RPBM); PBS, 2% BSA, 51.3 ng/ul salmon testes DNA, 50 uM zinc acetate, 200 nM TF, 25 C, 1 h; high values mean tight binding
# Settings: protein: recombinant; tags: N-terminal polyhistidine and DsRed monomer fusion (pET32a); chain copies: 2; label: CyDye5-dUTP incorporated in the synthesized complementary strand; 3' TTTTT single-stranded linker to array surface; dsDNA, one strand shown
# Method in brief: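 The binding signal is fluorescence intensity per array feature (arbitrary units). Readings came from an Axon 4000B scanner after a washed, 2% BSA-blocked, double-stranded custom Agilent array had been incubated for 1 h at 25 °C with 200 nM protein and 50 µM zinc acetate. The protein was a Ni–NTA-purified transcription factor fused N-terminally to polyhistidine and DsRed, expressed in E. coli BL21-CodonPlus.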
row,Sequence,binding signal
1,TTTCTTTTCTTCTTTCCTTCTCCCCACGGAGGTGTACGTACGGAGTCACCTAGTGCAG,3440 fluorescence intensity (a.u.)
2,TTTTATTTCTACTGCCACGTAGGTGCCACGTCAACGCCACCGGAGTCACCTAGTGCAG,49800 fluorescence intensity (a.u.)
3,CTAGCTACTTCTATCCTCCACCTCCTAAATGATCGATTTGCGGAGTCACCTAGTGCAG,3740 fluorescence intensity (a.u.)
4,AACATGATTTAACAGGTAACAGTCGCCCATGCCATTCTTGCGGAGTCACCTAGTGCAG,3350 fluorescence intensity (a.u.)
5,CATAGTGCAGGGGAGAAGCCAGGGAAGAGGGAGGTGACGTCGGAGTCACCTAGTGCAG,3290 fluorescence intensity (a.u.)
6,GTTTATACCTATAAAGTTTCTATATTAAAAGTTTACGTGTCGGAGTCACCTAGTGCAG,3490 fluorescence intensity (a.u.)
7,GGCGGCAGCGACGGCGGAGGCGAGGGAGGGGAGGCGGCGGCGGAGTCACCTAGTGCAG,3930 fluorescence intensity (a.u.)
8,GTCTGGCTGCTGATGGTGATGATGCTGACTTGTGACGAGTCGGAGTCACCTAGTGCAG,3620 fluorescence intensity (a.u.)
9,TATAAGCACAATGCAGCCTAGTTGTTGCCGTGACCTGAGTCGGAGTCACCTAGTGCAG,3180 fluorescence intensity (a.u.)
10,ATCCTCAACTCAATCCCGACGAAATCCCCTTCGATTTGAGCGGAGTCACCTAGTGCAG,3290 fluorescence intensity (a.u.)
11,TTTAGATGGCGGTTTTGGCTGACGTGGCGTCTACGTGACGCGGAGTCACCTAGTGCAG,30700 fluorescence intensity (a.u.)
12,GCCCATGTACGATGACGTGTACCCTATTGTCTTCTACTAGCGGAGTCACCTAGTGCAG,21600 fluorescence intensity (a.u.)
13,TATTTTGGAAAATGAGTCACAGGGTTATTGTAGCTTTGAACGGAGTCACCTAGTGCAG,9390 fluorescence intensity (a.u.)
14,GTCCATCGGATCGGGAGCGCGCGGCGAGGCAGGCGGGGTCCGGAGTCACCTAGTGCAG,44300 fluorescence intensity (a.u.)
15,GCTGGTAAAGCGGTGCGCCGGTGCCGCCACGTCCTCGCACCGGAGTCACCTAGTGCAG,15100 fluorescence intensity (a.u.)
16,ACCACTGTTTGTGGAGTGTGTGCACACACCACCTCCGATGCGGAGTCACCTAGTGCAG,3810 fluorescence intensity (a.u.)
17,GCTGAGCTGAGCTGATATGATCAACACAGTGCAGACTTGGCGGAGTCACCTAGTGCAG,3710 fluorescence intensity (a.u.)
18,TCAATAGAAAATAAACTGATTCATGTTAAAACCTTCACACCGGAGTCACCTAGTGCAG,46600 fluorescence intensity (a.u.)
19,CAATCTGTCATCTCTTTACCAGTCTCATTGACATGTGGGCCGGAGTCACCTAGTGCAG,3270 fluorescence intensity (a.u.)
20,CCGGCGTGGCGACGTCAGTACTCTCTTCTGCTTCATTTCTCGGAGTCACCTAGTGCAG,7490 fluorescence intensity (a.u.)
21,AGAGAGCAGTGGAGTGCTGTCAGCCGTTGGATGGCCATCCCGGAGTCACCTAGTGCAG,3400 fluorescence intensity (a.u.)
22,CTACTATACCTCCGTGCGTACCACATACTGTATGTAGACTCGGAGTCACCTAGTGCAG,4130 fluorescence intensity (a.u.)
23,TGGTAACTAAACTGCCATGTCAGGGACAGATCGACCAGTGCGGAGTCACCTAGTGCAG,5160 fluorescence intensity (a.u.)

row,Sequence,binding signal
1,TGGGAGAGGGTAGTAGGTGGGCCGAGGTACACACGTGGGGCGGAGTCACCTAGTGCAG,5560 fluorescence intensity (a.u.)
2,TATATACAAGTTCACCCCGAAACCTAGTCAGAGTATGACACGGAGTCACCTAGTGCAG,4240 fluorescence intensity (a.u.)
3,TCGCCACCGCCACGTCATCTCCCCACCCTCCTCCTCTTCCCGGAGTCACCTAGTGCAG,44700 fluorescence intensity (a.u.)
4,GGCTATTGGGAGCCACGTCAGCCGGTGGCCTCCGCCATCGCGGAGTCACCTAGTGCAG,22600 fluorescence intensity (a.u.)
5,CATTCTTAATGTAAAATATGAATGTAAATGAAATGTATGCCGGAGTCACCTAGTGCAG,3840 fluorescence intensity (a.u.)
6,CGGTGGTTTTGGCTGACGTGGCACCTATGTGGCAAATTTGCGGAGTCACCTAGTGCAG,7870 fluorescence intensity (a.u.)
7,CTCATCGTCCTCCACGTGTCCACCCATACACGTGTCGCCACGGAGTCACCTAGTGCAG,29800 fluorescence intensity (a.u.)
8,TTCCAGTCCACCGTGGCGGTGGCGCGTCAGCTTTCCAGCCCGGAGTCACCTAGTGCAG,12000 fluorescence intensity (a.u.)
9,TCCATTAAGCCTCCGTTTAGTAAAGATAAAGATTGGTCAACGGAGTCACCTAGTGCAG,44200 fluorescence intensity (a.u.)
10,AGAATTCCGTGATACGCGCATACGCGTCGACAAGAGAAATCGGAGTCACCTAGTGCAG,3280 fluorescence intensity (a.u.)
11,TATACAAGTCAGCTGCTGCTCGATCTTGTCATGAGAGCCCCGGAGTCACCTAGTGCAG,5140 fluorescence intensity (a.u.)
12,GAATTAGCTTGATTGACAGAAACAAATGGCTACAACTACACGGAGTCACCTAGTGCAG,65500 fluorescence intensity (a.u.)
13,CCGTCGCCGCCAAGCATCGAGCCGCCGGCCACAGCAGCCGCGGAGTCACCTAGTGCAG,42100 fluorescence intensity (a.u.)
14,TTTCCCTGATAATAATAACCGACACGCGTAAGCTCTTGAACGGAGTCACCTAGTGCAG,3360 fluorescence intensity (a.u.)
15,TACTAATTTAATCCCCTTTGATCTGCTGACTGGTTTACTACGGAGTCACCTAGTGCAG,5140 fluorescence intensity (a.u.)
16,CGTCGACCACCACCACGCTCTTGCCCCTGATGACGCCGTGCGGAGTCACCTAGTGCAG,6870 fluorescence intensity (a.u.)
17,TGAGATATATATTTCGTATGTATATAGAGAAATAAAGAAACGGAGTCACCTAGTGCAG,57100 fluorescence intensity (a.u.)
18,TGGCATTGACGTGGCGCTTACGTGGCATTATATCTTGAAACGGAGTCACCTAGTGCAG,33400 fluorescence intensity (a.u.)
19,ACATCATCGGCTACGTCAGGTCCAGCGCCGCCGCCAAGGCCGGAGTCACCTAGTGCAG,6640 fluorescence intensity (a.u.)
20,ATATACAGTACACGTTCTTGCCCTCATTGCCACATAGTACCGGAGTCACCTAGTGCAG,4020 fluorescence intensity (a.u.)
21,GATCCCGGGCCCGGCCCACTGGCCCAGTCAACTAATCCTCCGGAGTCACCTAGTGCAG,53100 fluorescence intensity (a.u.)
22,CCCAACTGTTCTTTCCGTCACGTCACGCACAAGTCAAAATCGGAGTCACCTAGTGCAG,5230 fluorescence intensity (a.u.)
23,CGAAGCGGTTCAGGAAGATGGAGCGGCACGTGGCTGCGACCGGAGTCACCTAGTGCAG,5240 fluorescence intensity (a.u.)
